# From PubChem
# Rows were chosen to be rich in hits. Some 2.9% of all compounds tested hit in one or more screens of this group.
# SKOV3 invasion: blocks SKOV3ip1 adhesion and invasion in omental model; SKOV3ip1-GFP adhesion/invasion on 3D omental model, fluorescence; Potency, µM (doses to about 45.8 µM), for inactives: at the top dose activity change, negative = inhibition, actives largely listed as inhibitors; 46,000 compounds, 0.1% hits; AID 1963576;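 note: potency is the fitted concentration of half-maximal effect; plate controls were DMSO wells for no effect and tomatine positive control wells for full effect; nearly all actives have a fitted effect of over 65% in size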
#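 A 3D layer of primary human omental fibroblasts, mesothelial cells, fibronectin and collagen I, grown 48 hr, received SKOV3ip1-GFP cells in serum-free medium plus compounds at 0.36-46 umol/L. After 2 hr RT and 16 hr 37 C, fixed adherent GFP cells were counted; normalized to DMSO and tomatine.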
# GALC G270D up: galactocerebrosidase G270D activity enhancement, cell-based; P54803; 145M-Twi-hGALC-G270D cells (Twitcher mouse brain line with human GALC G270D), HMU-beta-Gal fluorescence, 48 h; Potency, µM (series often up to 57.5 µM), usual class: activators; 45,000 compounds, 0.1% hits; note: potency is the fitted concentration of half-maximal effect; 0% is about no effect; nearly all actives have a fitted effect of over 65% in size
#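 Fluorogenic HMU-b-Gal hydrolysis (0.1 mM final, pH 5.2 citrate-phosphate with 1 mg/mL sodium taurocholate; carbonate stop buffer) measures mutant GALC activity after compound treatment of live 145M-Twi Twitcher brain cells stably carrying human GALC-G270D, with wild-type GALC line alongside; activation sought.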
# FH mod: Identification of activators of human fumarate hydratase by quantitative high-throughput screening. Fumarate hydratase, mitochondrial (Homo sapiens), P07954. FH coupled MDH/diaphorase resazurin fluorescence, 15 min. Potency, µM (titrated, usually from 79.9 µM), for inactives: at the top dose activity change, negative = inhibition, usual class: inhibitors. 54,000 compounds, 0.22% hits; note: potency is the fitted concentration of half-maximal effect; % is set by controls: 0 for no effect and ±100 for the full control effect; the screen sought activators but most active calls are inhibition curves; nearly all actives have a fitted effect of over 45% in size
# DRV1 agonist: activates human resolvin D1 receptor GPR32; CHO-K1 GPR32 beta-arrestin PathHunter luminescence, 90 min; zero percent set by DMSO-only wells; activation, % at 76.9 µM; 48,000 compounds, 2.5% hits; AID 1346428;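 active = activation of at least 60% and not above a set upper limit, about 1 call in 100 departs from these limits; inconclusive = activation of 40% to 60%, or above that upper limit; inactive = activation under 40%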; note: 0% is about no effect
# Target sequence (O75388 whole entry, looked up): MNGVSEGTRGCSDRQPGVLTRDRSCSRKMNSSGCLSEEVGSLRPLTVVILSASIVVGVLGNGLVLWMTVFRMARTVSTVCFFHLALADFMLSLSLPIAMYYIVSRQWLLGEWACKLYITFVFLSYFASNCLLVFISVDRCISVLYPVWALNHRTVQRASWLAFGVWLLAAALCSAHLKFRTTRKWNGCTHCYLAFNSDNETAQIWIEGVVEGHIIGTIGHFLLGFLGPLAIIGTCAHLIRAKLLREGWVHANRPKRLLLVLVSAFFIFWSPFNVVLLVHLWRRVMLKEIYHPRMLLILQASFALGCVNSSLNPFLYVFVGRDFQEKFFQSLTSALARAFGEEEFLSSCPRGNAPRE
#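 GPR32 activation in stably transfected CHO-K1 cells, detected as beta-arrestin recruitment by enzyme-fragment complementation. Compound exposure: 90 min, 37 °C.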
# Starred values were filed as active, the others as inactive; i = inactive; ? = inconclusive; nt = no result shown; ! = not confirmed by another sample; [ ] = dose if it differs, or a comment. Unless noted, calls come from the whole dose curve; as a rule, active = well fitted curve in the direction sought with a large enough effect; inconclusive = small, poorly fitted or top-dose-only effect, or another doubt; inactive = no such curve, though single readings can be large; an effect the other way counts as inactive or inconclusive.
SMILES,SKOV3 invasion,GALC G270D up,FH mod,DRV1 agonist
O=C(CCc1nc(C2=CCN(Cc3cccc(Cl)c3)CC2)no1)Nc1ccccc1F,-3%,i,-18%,70*
O=C(Nc1ccc(Br)cc1)c1cc(Br)cc(Br)c1O,nt,i,-25%[53.3 µM],82*
CN1C2CCC1CC(OC(=O)N1Cc3ccccc3NC1=O)C2 (stereo not given),nt,nt,2%,nt
C[C@@H]1O[C@@H](O[C@H]2CC[C@@]3(C)C(CC[C@@H]4C3CC[C@]3(C)[C@@H](C5=CC(=O)OC5)CC[C@]43O)C2)[C@H](O)[C@H](O)[C@H]1O (stereo not given in full),nt,nt,2%[53.3 µM],nt
O=c1c(O)c(-c2ccc(O)c(O)c2)oc2cc(O)cc(O)c12,-6%,i,?,109*!
CC(=O)OC1(c2ccccc2)CCN(CCc2ccccc2)CC1,nt,i,0%,85*
O=C(O)c1nn(Cc2ccc(Cl)cc2Cl)c2ccccc12,-8%,i,-22%[53.3 µM],64*!
Cc1oc2cc3oc(=O)c(CCC(=O)N4CCCCC4)c(C)c3cc2c1C,10%,nt,nt,87*
CCCCCCCCCC(CC)c1ccc(S(=O)(=O)O)cc1 (stereo not given),nt,i,?,101*
CCC(OC(C)=O)C(CC(C)NC)(c1ccccc1)c1ccccc1 (stereo not given),nt,i,4%,85*
CC(C)(c1ccc(O)cc1)c1ccc(O)cc1,nt,i,-8%,64*
C=C1CC[C@H]2[C@@H](/C=C(\C)C(=O)[C@@]3(OC(C)=O)C[C@H](C)[C@H](OC(=O)c4ccccc4)[C@@H]3[C@H]1OC(C)=O)C2(C)C,nt,nt,-6%[53.3 µM],nt
CCOC(=O)N1CCN(c2ncc3c(n2)CC(c2ccccc2O)CC3=O)CC1 (stereo not given),2%,i,-15%,76*
CCNC(=O)[C@H]1O[C@@H](n2cnc3c(N)ncnc32)[C@H](O)C1O (stereo not given in full),nt,nt,4%[53.3 µM],nt
CCOc1ccc(Oc2ccc(OCc3cc(F)ccc3F)cc2)c(N)c1,nt,nt,-24%,nt
CC(C)OC(=O)c1ccnc2cc(C(OCCN3CCCCC3)c3ccccc3Cl)sc12 (stereo not given),nt,nt,-5%,nt
N#Cc1cccc(NC(=O)CSc2nc3c(cc2C#N)N2CCC3CC2)c1,1%,i,-18%,21
CCCCCn1cc(C(=O)c2cccc3ccccc23)c2ccccc21,nt,nt,-3%,nt
Oc1ccc([C@H]2CNCc3c2ccc(O)c3O)cc1O,nt,i,31µM*,-6
CCC(C)(C)c1ccc(O)cc1,nt,i,-12%[53.3 µM],?
N#Cc1cc2c(nc1SCC(=O)Nc1cccc(C(F)(F)F)c1)C1CCN2CC1,i,i,1%,64*
CCOC(=O)C1(CCc2ccccc2)CCN(Cc2ccc(NC(C)=O)cc2)CC1,nt,nt,-1%,nt
Cc1[nH]c2ccc(Cl)cc2c1CCN(C)C,nt,nt,1%,nt
Cc1cccc(NC(=O)N[C@H]2CN(C)c3ccccc3C(c3ccccc3)=N2)c1,nt,nt,-15%,nt
C[C@@H]1O[C@@H](O[C@H]2C[C@@H](O)[C@]3(CO)[C@H]4[C@H](O)C[C@]5(C)[C@@H](C6=CC(=O)OC6)CC[C@]5(O)[C@@H]4CC[C@]3(O)C2)[C@H](O)[C@H](O)[C@H]1O,-29%,i,6%[53.3 µM],65*!
SMILES,SKOV3 invasion,GALC G270D up,FH mod,DRV1 agonist
CCCN1CCc2cc(O)cc3c2[C@H]1Cc1ccc(O)c(O)c1-3,nt,nt,14µM*,21
CN1CCc2cc(O)cc3c2[C@H]1Cc1ccc(O)c(O)c1-3,nt,nt,14µM*,17
COc1cc(O)c2c(c1)/C=C/C[C@@H](O)[C@@H](O)C(=O)CCC[C@H](C)OC2=O,nt,nt,-2%[53.3 µM],nt
C/C=C(/C)C1C=CC2CC(C)CC(C)C2C1/C(O)=C1\C(=O)NC(CC(C)(O)C(=O)O)C1=O (stereo not given),nt,nt,2%[53.3 µM],nt
CC(C)(C)CC(C)(C)c1ccc(O)cc1,nt,i,?,116*!
CN1CCc2cc(Cl)c(O)cc2[C@H]2c3ccccc3CC[C@@H]21,nt,i,0%[53.3 µM],34
CC(C)[C@H](NC(=O)c1nn(Cc2ccc(F)cc2)c2ccccc12)C(N)=O,nt,nt,2%,nt
